Measurements published in PubChem BioAssay.
Measured potencies and affinities stand elsewhere. Active and inactive are the calls of the source. The rule behind the calls is not given here.

test system: not listed separately; assay: HepG2 cell cytotoxicity, dose response, cytotoxicity control, plate reader, cherry-pick, antagonist series (AID 743416); conditions: series mostly up to 26 µM

Q: With C[C@H](CO)N1C[C@H](C)[C@@H](CN(C)S(=O)(=O)c2cccs2)Oc2c(cccc2N(C)C)C1=O as the compound, how does the outcome read?
A: The outcome was “inactive”.

Q: With C[C@H](CO)N1C[C@H](C)[C@@H](CN(C)CC2CCOCC2)Oc2ncc(Br)cc2C1=O as the compound, how does the outcome read?
A: The outcome was “inactive”.

Q: With COc1ccc(-c2cc(C(=O)N3CCOCC3)no2)cc1 as the compound, how does the outcome read?
A: Its outcome is “inactive”.

Q: With COc1ccc(-n2sc3ccc(F)cc3c2=O)cc1 as the compound, how does the outcome read?
A: The outcome was “inactive”.

Q: With COc1ccc(-c2cc(C(=O)N3CCCC3)no2)cc1 as the compound, how does the outcome read?
A: Its outcome is “inactive”.

Q: For CC(=O)c1c(C)[nH]c(C(=O)CN2C(=O)NC(C)(c3ccc(C)cc3)C2=O)c1C (configuration not stated), which outcome is on record?
A: The outcome was “inactive”.

Q: Which outcome does the source give for O=C(NCc1ccc(F)cc1)c1cc(C2CCCCN2S(=O)(=O)c2cccs2)on1 (configuration not stated) here?
A: The outcome was “inactive”.

Q: Which outcome does the source give for C[C@H](CO)N1C[C@H](C)[C@H](CN(C)C(=O)Nc2ccc3c(c2)OCO3)OCCCC[C@H](C)Oc2ccc(NC(=O)NC3CCCCC3)cc2C1=O here?
A: The outcome was “inactive”.

Q: Which outcome does the source give for O=C(O)c1ccc(Nc2nc3c(s2)CCCC3)cc1 here?
A: The outcome was “inactive”.

Q: With CC1(c2ccccc2Cl)NC(=O)N(CC(=O)N2CCc3ccccc32)C1=O (configuration not stated) as the compound, how does the outcome read?
A: Its outcome is “inactive”.

Q: For CC(C)(C)NC(=O)c1cccc(NC(=O)c2ccc3c(c2)C(=O)N(C(C)(C)C)C3=O)c1, which outcome is on record?
A: Its outcome is “inactive”.

Q: For C=CCNc1nc(-c2cc3ccccc3o2)cs1, which outcome is on record?
A: Its outcome is “inactive”.

molecular target: Melanocortin receptor 4 (Homo sapiens) (UniProt P32245); assay: MC4R antagonists, dose response, counter-screen for LGR2 antagonist project, cell-based, plate reader, cherry pick (AID 743444); conditions: MC4R-expressing cells, antagonist mode; series mostly up to 35 µM

Q: With CCOC(=O)Nc1ccc(N2CCOCC2)c(S(=O)(=O)Nc2ccc(Cl)cc2)c1 as the compound, how does the outcome read?
A: Its outcome is “inactive”.

Q: With COc1ccc(NC(=O)N(C)C[C@@H]2OCCCC[C@H](C)Oc3ccc(NC(=O)NC4CCCCC4)cc3C(=O)N([C@H](C)CO)C[C@@H]2C)cc1 as the compound, how does the outcome read?
A: The outcome was “inactive”.

Q: With COc1ccc(S(=O)(=O)Nc2ccc3c(c2)C(=O)N([C@H](C)CO)C[C@H](C)[C@H](CN(C)S(=O)(=O)c2ccc(F)cc2)OCCCC[C@@H](C)O3)cc1 as the compound, how does the outcome read?
A: Its outcome is “inactive”.

Q: For C[C@@H]1CN([C@@H](C)CO)C(=O)c2cc(NS(C)(=O)=O)ccc2O[C@@H](C)CCCCO[C@@H]1CN(C)Cc1ccc(C(F)(F)F)cc1, which outcome is on record?
A: Its outcome is “inactive”.

Q: Which outcome does the source give for C[C@H](CO)N1C[C@H](C)[C@H](CN(C)C(=O)Nc2ccc(F)cc2)OCCCC[C@H](C)Oc2ccc(NC(=O)NC3CCCCC3)cc2C1=O here?
A: Its outcome is “inactive”.

Q: For C[C@H](CO)N1C[C@H](C)[C@H](CN(C)Cc2ccccc2)Oc2c(NS(=O)(=O)c3cn(C)cn3)cccc2C1=O, which outcome is on record?
A: The outcome was “inactive”.

Q: With COc1cccc(C(=O)Nc2ccc3c(c2)OC[C@@H](C)N(CC2CC2)C[C@H](C)[C@H](OC)CN(C)C3=O)c1 as the compound, how does the outcome read?
A: The outcome was “inactive”.

Q: Which outcome does the source give for O=C(NCCOc1ccccc1)[C@@H]1CCCN1C(=O)c1cccs1 here?
A: Its outcome is “inactive”.

Q: With CC(C)N(C(=O)Nc1ccc2nsnc2c1)C(C)C as the compound, how does the outcome read?
A: Its outcome is “inactive”.

Q: Which outcome does the source give for Cc1cc(Cl)ccc1OCCCC(=O)Nc1cc(S(=O)(=O)N2CCOCC2)ccc1N1CCOCC1 here?
A: The outcome was “inactive”.

Q: With C[C@@H]1CN([C@@H](C)CO)C(=O)c2cccc(NC(=O)Nc3ccc(C(F)(F)F)cc3)c2O[C@H]1CN(C)C(=O)Nc1cccc2ccccc12 as the compound, how does the outcome read?
A: Its outcome is “inactive”.

Q: For O=C(Nc1cc(S(=O)(=O)Nc2ccccc2Cl)ccc1O)c1ccc(F)cc1F, which outcome is on record?
A: Its outcome is “inactive”.

Q: Which outcome does the source give for CO[C@@H]1CN(C)C(=O)c2ccc(NC(=O)C3CC3)cc2OC[C@@H](C)NC[C@@H]1C here?
A: The outcome was “inactive”.

Q: For O=C(C[C@H]1C=C[C@@H](NC(=O)C2CCC2)[C@H](CO)O1)NCCCN1CCOCC1, which outcome is on record?
A: Its outcome is “inactive”.

Q: Which outcome does the source give for CC(C)NC(=O)Nc1ccc2c(c1)C(=O)N([C@H](C)CO)C[C@@H](C)[C@H](CN(C)S(C)(=O)=O)OCCCC[C@H](C)O2 here?
A: The outcome was “inactive”.

Q: For COc1ccc(-c2noc(CCC(=O)N3CCN(c4ccc(Cl)cc4)CC3)n2)cc1, which outcome is on record?
A: Its outcome is “inactive”.

Q: For Cc1cccn2c(CNCC3(c4ccccc4)CCCC3)c(C(=O)N3CCOCC3)nc12, which outcome is on record?
A: The outcome was “inactive”.

Q: Which outcome does the source give for Cn1cnc(S(=O)(=O)N2C[C@@H](O)COC[C@H]3O[C@H](CC(=O)NC4CCCC4)CC[C@@H]32)c1 here?
A: Its outcome is “inactive”.

Q: With C[C@H](CO)N1C[C@H](C)[C@@H](CN(C)S(=O)(=O)c2cccs2)Oc2c(cccc2N(C)C)C1=O as the compound, how does the outcome read?
A: Its outcome is “inactive”.

Q: With C[C@H](CO)N1C[C@H](C)[C@@H](CN(C)CC2CCOCC2)Oc2ncc(Br)cc2C1=O as the compound, how does the outcome read?
A: The outcome was “inactive”.

Q: For CC(=O)c1c(C)[nH]c(C(=O)CN2C(=O)NC(C)(c3ccc(C)cc3)C2=O)c1C (configuration not stated), which outcome is on record?
A: The outcome was “inactive”.

Q: For O=C(NCc1ccc(F)cc1)c1cc(C2CCCCN2S(=O)(=O)c2cccs2)on1 (configuration not stated), which outcome is on record?
A: Its outcome is “inactive”.

Q: Which outcome does the source give for C[C@H](CO)N1C[C@H](C)[C@H](CN(C)C(=O)Nc2ccc3c(c2)OCO3)OCCCC[C@H](C)Oc2ccc(NC(=O)NC3CCCCC3)cc2C1=O here?
A: The outcome was “inactive”.

Q: For CC1(c2ccccc2Cl)NC(=O)N(CC(=O)N2CCc3ccccc32)C1=O (configuration not stated), which outcome is on record?
A: Its outcome is “inactive”.

Q: Which outcome does the source give for CC(C)(C)NC(=O)c1cccc(NC(=O)c2ccc3c(c2)C(=O)N(C(C)(C)C)C3=O)c1 here?
A: Its outcome is “inactive”.
